HT1080-NT tox – qHTS for induction of synthetic lethality in tumor cells producing 2HG: qHTS for the HT-1080-NT fibrosarcoma cell line; 360,000 compounds, 1.6% hits; HT-1080-NT fibrosarcoma viability, CellTiter-Glo ATP luminescence, 48 h; AID 686970, 2013; Potency, µM (doses to about 46.1 µM), for the others: at the highest dose activity, negative = less viability, hits mostly cytotoxic;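 also: NT is the 2HG producing partner of a matched IDH1 knockdown line; 0% = DMSO-treated cells and -100% = media-only wells without cells; nearly all actives have a fitted effect of over 55% in size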
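Compounds were tested in concentration-response format on HT-1080-NT cells for 48 hours at 37 degrees C. Cell viability came from CellTiter-Glo luminescence; curves were classified by r2, response magnitude and activity.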
TDP1 cell noCPT – qHTS for Inhibitors of human tyrosyl-DNA phosphodiesterase 1 (TDP1): qHTS in cells in absence of CPT. DT40 Tdp1-/- hTDP1 cells, no CPT, ATP luminescence, 48 h. Potency, µM (titrated, usually from 46.2 µM), for the others: at the top dose activity change, negative = growth inhibition, actives largely listed as inhibitors. 420,000 compounds, 15% hits. AID 686978, 2013; also: nearly all actives have a fitted effect of over 55% in size
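Seeded 400 DT40-hTDP1 cells/well (vehicle DMSO, no 20 nM CPT); pinned compounds; ≥48 hr at 37 °C; CellTiter-Glo luminescence as viability measure.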
KB-V1 MDR tox – qHTS assay for MDR1-selective chemotherapeutics: Primary screen using the drug-selected MDR subline cells KB-V1; KB-V1 MDR cells viability, CellTiter-Glo, 72 h; Potency, µM (highest dose often 46.1 µM), actives largely listed as cytotoxic; 400,000 compounds, 3.4% hits; also: nearly all actives have a fitted effect of over 60% in size
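KB-V1, DMEM (no phenol red) + 10% FBS; cpd pin-transferred, titration series; 72 h, 37 degrees C; CellTiter-Glo, luminescence. Data normalized, curve-fit.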
KB-3-1 tox – qHTS assay for MDR1-selective chemotherapeutics: Primary screen using the parental adenocarcinoma cell KB-3-1 | KB-3-1 viability, CellTiter-Glo ATP luminescence, 72 h | Potency, µM (highest dose often 46.1 µM), usual class: cytotoxic | 400,000 compounds, 1.4% hits; also: nearly all actives have a fitted effect of over 60% in size
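Cytotoxicity in the drug-sensitive parental line KB-3-1 was scored as loss of CellTiter-Glo luminescence following 72 h incubation with compound. Values come from curve fitting of normalized concentration-response data.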
DT40 TDP1 CPT – qHTS for Inhibitors of human tyrosyl-DNA phosphodiesterase 1 (TDP1): qHTS in cells in presence of CPT; chicken DT40 Tdp1-/-;hTDP1 cells + 20 nM CPT, ATP luminescence, 48 h; Potency, µM (top dose mostly 46.2 µM), inactives show at the highest dose activity change, negative = growth inhibition, hits mostly inhibitors; 420,000 compounds, 12% hits; also: nearly all actives have a fitted effect of over 55% in size
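Chicken DT40 Tdp1-/- cells complemented with human TDP1, 400 cells/well, exposed to compounds plus 20 nM camptothecin for at least 48 h at 37 C; viability read as ATP content by CellTiter-Glo luminescence.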
HT1080 IDH1KD tx – qHTS for induction of synthetic lethality in tumor cells producing 2HG: qHTS for the HT-1080-IDH1KD cell line. 360,000 compounds, 2% hits. HT-1080 IDH1 knockdown viability, ATP luminescence, 48 h. Potency, µM (highest dose often 46.1 µM), inactives show at the top dose activity, negative = toxicity, hits mostly cytotoxic. AID 686971, 2013;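 also: 0% = DMSO wells and -100% = cell-free medium wells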
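Cytotoxicity counter-line: IDH1KD HT-1080, 48 h, CellTiter-Glo. Curves classed by r2, magnitude and activity.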
Numbers without * were called inactive; i = inactive; ? = inconclusive; · = no result shown; [ ] = dose if it differs, or a comment. A selection: hits, their analogues and other compounds. The true share with any hit is near 19%. Calls follow the shape of the dose curve; as a rule, active = well fitted curve in the direction sought with a large enough effect; inconclusive = small, poorly fitted or top-dose-only effect, or another doubt; inactive = no such curve, though single readings can be large; an effect the other way counts as inactive or inconclusive. Unless noted, % is scaled to controls: 0 for no effect and ±100 for the full control effect; potency is read from the fitted curve at half-maximal effect.

SMILES	HT1080-NT tox	TDP1 cell noCPT	KB-V1 MDR tox	KB-3-1 tox	DT40 TDP1 CPT	HT1080 IDH1KD tx
Cc1sc(NC(=O)/C=C/c2ccco2)c(C(=O)O)c1C	-16%	-4%	i	i	-2%	-10%
Cc1cccc(NC(=O)CN(C)S(=O)(=O)c2ccc(Cl)cc2)n1	1%	-9%	16µM*	i	-8%	-16%
CCCCOc1cccc(C(=O)N(Cc2ccc(C)o2)c2ccccn2)c1	·	9.2µM*	i	i	15µM*	·
CCn1c(SCC(=O)NC2CCCC2)nnc1C(C)C	26%	-5%	i	i	3%	19%
CCCCCCCCCC(=O)N[C@@H]1c2cc(OC)c(OC)cc2C[C@H]1O	-4%	16µM*	i	i	?	-5%
CCC(C(=O)NC1CCCC1)N(C(=O)c1snc(C(N)=O)c1N)c1ccc(C)cc1C (stereo not drawn)	20%	18µM*	?	i	?	16%
COc1ccc(-c2ccc(/C=N/NC(=O)Cc3nnc(N)s3)o2)cc1Cl	10%	18µM*	i	i	?	2%
Cc1nc(N2CCCCC2)c2c(C)c(C(=O)Nc3ccccc3C(F)(F)F)sc2n1	-29%	2.9µM*	i	i	2.1µM*	?
Cc1cc(C)c2c(c1)c1nnc(SCCN3CCCCC3)nc1n2C	-6%	21µM*	i	i	?	-12%
Cn1cccc1Cc1nnc(SCC(=O)Nc2ccc(F)cc2)n1-c1ccc(F)cc1	7%	?	i	i	?	1%
N#CCC(=O)N/N=C\c1ccccc1OC/C=C/c1ccccc1	-13%	4.1µM*	i	i	5.8µM*	-19%
O=C(COc1ccc(Br)cc1CNC1CCCCC1)NCCc1ccccc1	23µM*	16µM*	?	?	18µM*	18µM*
COc1ccc(N(Cc2nnc3n2CCCCC3)C(=O)Nc2cccc(C)c2)cc1Cl	·	10%	i	i	0%	·
CCOC(=O)C1CCN(c2cc3c(cc2NC(=O)c2ccccc2OCC)n(C)c(=O)n3C)CC1	6%	5.8µM*	i	i	21µM*	8%
Cc1ccc(C(=O)NC(C(=O)OCc2cn3cc(Cl)ccc3n2)C(C)C)cc1 (stereo not drawn)	9%	-28%	i	i	?	4%
CCOC(=O)c1c(-c2ccc(OC)cc2)oc2ccc(OCc3ccccc3C)cc12	·	?	?	i	-23%	·
COc1cc(/C=C/C(=O)OCC(=O)NCC(=O)Nc2cccc(C)c2C)ccc1OC(F)F	1%	8%	i	i	-22%	0%
COc1ccc(-c2[nH]ncc2C(=O)NCc2cccc(F)c2)cc1	·	-14%	·	·	0%	·
CC(C)(C)NC(=O)Cn1c(=O)c(=O)n(Cc2ccccc2)c2ccc(Cl)cc21	6%	-8%	21µM*	i	-6%	14%
CCC(=O)Nc1ccccc1-c1nnn(CC(=O)N2c3ccccc3CC2C)n1 (stereo not drawn)	0%	-22%	?	i	?	2%
Cc1cc(=O)oc2cc(N3C(=O)CC(Cc4ccccc4)C3=O)ccc12 (stereo not drawn)	-1%	-15%	i	i	-20%	-6%
CC(=O)N1CSCC1C(=O)NNS(=O)(=O)c1cccc(C(F)(F)F)c1 (stereo not drawn)	0%	-9%	i	i	12%	-1%
COc1ccc(C(=O)N2CCOc3ccc(CN4CCN(c5ccccn5)CC4)cc3C2)o1	·	-22%	·	·	4%[9.04 µM]	·
CC(Oc1ccc(F)cc1)C(=O)Nc1cc(S(=O)(=O)N2CCOCC2)ccc1N1CCCC1 (stereo not drawn)	6%	6%	i	i	-28%	13%
